About 530 (24%) of roughly 2,200 compounds were called active. Not all results are given here. Potency and affinity values are given separately. Values without a mark were called inactive.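 How the source made its calls: active means inhibition above a set limit at one or more concentrations of the dose series; inactive means inhibition under that limit at every dose.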
Assay: nmpC-GFP reporter counter-screen in S. Typhimurium, dose response, counter-screen for PhoP regulon inhibitor project, Salmonella Typhimurium, GFP fluorescence (AID 2401);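 further: S. typhimurium with Mg-insensitive nmpC-GFP reporter grown at 10 µM Mg2+; drop in reporter fluorescence reflects general culture growth inhibition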
Settings: 4 h; series mostly up to 150 µM; inhibition: at the top concentration
For `CC1CCCCN1Cc1cnc(Cl)s1` (configuration not stated), the “inhibition” value was -20.6%.
With `Oc1ccc(Br)cc1-c1ccn[nH]1` the “inhibition” value was 30.8%.
With `Cc1ccc(N(CC(=O)Nc2cccc(C)c2)S(=O)(=O)c2cccc3nonc23)cc1` the “inhibition” value was 1.6%.
With `Cc1ncc(C23CC4CC(CC(C4)C2)C3)[nH]1` the “inhibition” value was -14.8%.
With `O=C1C2=C(NC(=S)NC2c2ccc(Cl)cc2)NC(c2ccc(Cl)cc2)N1c1ccc(Cl)cc1` (configuration not stated) the “inhibition” value was 34% [at 75 µM].
For `Cc1ccc(C=Nc2ccccc2C(N)=O)cc1`, the “inhibition” value was -19.9%.
With `CC(C)CCn1c(SCC(=O)N2CC(=O)Nc3ccccc32)nc2scc(-c3cccs3)c2c1=O` the “inhibition” value was 8.29%.
For `C=CCNc1ncnc2ccc(Br)cc12`, the “inhibition” value was -22.4%.
With `c1coc(CNc2ncnc3ccccc23)c1` the “inhibition” value was -7.32%.
In the case of `CCOC(=O)N1CCN(S(=O)(=O)c2ccc(C(=O)NNc3nc4cc(C)cc(C)c4s3)cc2)CC1`, the “inhibition” value is reported as 27.3%.
In the case of `c1ccc(CN2CCN(c3nc(-c4ccccc4)nc(-n4ccnc4)n3)CC2)cc1`, the “inhibition” value is reported as -6.55%.
For `CCCOC(=O)Oc1ccc2c(=O)c(Oc3cc(C)cc(C)c3)coc2c1`, the “inhibition” value was -7.81%.
For `Cc1ccccc1NC(=S)NC1CCN(Cc2ccccc2)CC1`, the “inhibition” value was -15.9%.
With `OC1(c2ccc3ccccc3c2)CCN(Cc2ccccc2)C1` (configuration not stated) the “inhibition” value was 8.53%.
With `O=C1c2cccc(OCC(=O)N3N=C(c4cccs4)CC3c3ccc(F)cc3)c2CCN1Cc1cccnc1` (configuration not stated) the “inhibition” value was -8.74%.
For `COc1ccc(O)c(/C=c2/sc3nc4cc(C)c(C)cc4n3c2=O)c1`, the “inhibition” value was -18.9%.
For `Cc1ccc2c(CN3CCC(C)CC3)cc(=O)oc2c1`, the “inhibition” value was 2.64%.
In the case of `O=C(Cn1cnc2ccccc2c1=O)NCc1ccco1`, the “inhibition” value is reported as -11.4%.
In the case of `CCn1nc(C(=O)OC(C(=O)c2c[nH]c3ccccc23)c2ccccc2)c2ccccc2c1=O` (configuration not stated), the “inhibition” value is reported as 14.3%.
For `Cc1ccc(C)c(C(=O)NCc2ccncc2)c1`, the “inhibition” value was -45.6%.
In the case of `CCOC(=O)c1ccc(N2CCN(c3ccc(F)cc3)CC2)c(NC(=O)Nc2cccc(OC)c2)c1`, the “inhibition” value is reported as -10.5%.
In the case of `CCN(CC)CCN(Cc1cc2cc3c(cc2[nH]c1=O)OCCO3)C(=O)NC1CCCCC1`, the “inhibition” value is reported as 11.3%.
With `N#Cc1c(-c2ccccc2)ccn(Cc2cccc(Cl)c2)c1=O` the “inhibition” value was 1.76%.
With `CSc1nnc(NC(=O)CCc2ccccc2)s1` the “inhibition” value was 13.7%.
With `O=C(CSc1nc(Nc2ccccc2)nc(N2CCOCC2)n1)Nc1ccc([N+](=O)[O-])cc1` the “inhibition” value was -22.3%.
With `O=C(Nc1cc(C(F)(F)F)ccc1Cl)C(NCc1ccccc1)c1ccccc1` (configuration not stated) the “inhibition” value was -23.9%.
For `O=C(NC1CCCC1)c1ccc(Cl)s1`, the “inhibition” value was 38.4%.
With `O=C(NNc1nc(-c2ccccc2)cs1)c1ccccc1` the “inhibition” value was 10.6%.
For `COc1ccc(C2=Nc3cccc4cccc(c34)N2)cc1`, the “inhibition” value was 28%.
For `CCN(CC)S(=O)(=O)c1ccc(C(=O)N2CCN=C2SCc2cccnc2)cc1`, the “inhibition” value was -24.8%.
With `Cc1cc(C)n2c(SCC(=O)NCc3ccco3)nnc2n1` the “inhibition” value was -24.8%.
In the case of `Cc1ccc2nc(-c3ccc(Br)o3)oc(=O)c2c1`, the “inhibition” value is reported as -1.76%.
With `NC1=NC(=Nc2ccc(Br)cc2)c2ccccc21` the “inhibition” value was 19.6%.
In the case of `Cn1cnnc1SCC(=O)Nc1cccc(C(=O)O)c1`, the “inhibition” value is reported as -11.9%.
With `COc1ccc2nc(-c3ccccc3)cc(OC)c2c1` the “inhibition” value was -9.85%.
For `Nc1c(C(=O)Nc2ccc(F)cc2)sc2nc(-c3ccco3)ccc12`, the “inhibition” value was 31.4%.
For `Cc1cccc(-n2c(N)cc(=O)[nH]c2=S)c1`, the “inhibition” value was 33.4%.
For `COc1ccc(OCCSc2nnc(-c3ccc(OC)cc3)n2N)cc1`, the “inhibition” value was -17.8%.
With `CCOC(=O)N1CCN(S(=O)(=O)c2ccc(C(=O)NNc3nc4c(C)cc(C)cc4s3)cc2)CC1` the “inhibition” value was 38.3%.
In the case of `c1ccc2c(c1)CCN(c1ncnc3c1[nH]c1ccccc13)C2`, the “inhibition” value is reported as -20.7%.
For `O=C(C(=O)N1CCc2ccccc2C1)N1CCc2ccccc2C1`, the “inhibition” value was -29.3%.
For `O=C(Nc1ccc(S(=O)(=O)N2CCCC2)cc1)c1ccc(CN2CCc3ccccc3C2)cc1`, the “inhibition” value was -24.6%.
In the case of `Oc1ccc(NCc2ccccc2OCc2ccccc2F)cc1`, the “inhibition” value is reported as 11.3%.
For `NC(=O)N1OCC2COc3ccc4ccccc4c3C21` (configuration not stated), the “inhibition” value was 1.89%.
For `Cc1ccc(NC(=O)COC(=O)C2(c3ccc(Cl)cc3)CCCC2)cc1`, the “inhibition” value was -25.7%.
With `COc1ccc(/C=C(\NC(=O)/C=C/c2ccco2)C(=O)NCCc2nc3ccccc3[nH]2)cc1` the “inhibition” value was 17.5%.
For `C=CCOc1ccccc1CNCCCN1CCOCC1`, the “inhibition” value was -23.9%.
For `FC(F)(F)C1=CC(c2ccc(Br)cc2)=NCCN1`, the “inhibition” value was 20.8%.
With `CCCCC(=O)NCCNC(=O)c1cc(OCC(F)(F)F)ccc1OCC(F)(F)F` the “inhibition” value was -16.7%.
For `CCOc1ccc2c(c1)nc(SCC(=O)c1ccc(Br)s1)n2C`, the “inhibition” value was -16.9%.
In the case of `Cc1ccc(-c2csc(=S)n2CC(=O)OCC(=O)NCc2ccco2)cc1`, the “inhibition” value is reported as -20.7%.
For `CCc1nc(SCC(=O)N2CCCc3ccccc32)c2oc3ccccc3c2n1`, the “inhibition” value was -22.8%.
In the case of `O=C(CN1CCN(Cc2ccccc2)CC1)c1c[nH]c2ccccc12`, the “inhibition” value is reported as 16.1%.
With `Cc1ccc2c(c1)[nH]c1c(N3CCN(Cc4ccccc4)CC3)ncnc12` the “inhibition” value was -14.5%.
With `O=C(CCCOc1ccccc1)N1CCCc2ccccc21` the “inhibition” value was -6.41%.
With `C/C(Nc1ccc(F)cc1)=C(/C#N)C(N)=O` the “inhibition” value was -6.38%.
For `CN(C)c1ccc(/C=N/c2cc(-c3ccccc3)nn2-c2ccccc2)cc1`, the “inhibition” value was -1.68%.
For `CCC(CC)C(=O)NCCc1ccc(OC)cc1`, the “inhibition” value was -27.6%.
For `CCOc1c(Br)cc(CNCc2cccs2)cc1OC`, the “inhibition” value was -6.47%.
With `S=C(NCc1ccncc1)Nc1ccc(Cl)c(Cl)c1` the “inhibition” value was 14.8%.
In the case of `O=C(NC(NC(=S)Nc1ccc(Cl)c(Cl)c1)C(Cl)(Cl)Cl)c1ccco1` (configuration not stated), the “inhibition” value is reported as 16.2%.
With `Cc1ccsc1/C=N/NC(=O)Cn1cnc2ccccc21` the “inhibition” value was 1.05%.
In the case of `Cc1cc(NC(=O)c2ccccc2-c2ccccc2)ccc1Br`, the “inhibition” value is reported as -15.1%.
With `CC1=CC2=NC(=O)/C(=C\c3cc(C)n(-c4ccc(F)cc4)c3C)C(=N)N2O1` the “inhibition” value was -12.6%.
With `CC(=O)NCCOc1c(C)cc(S(N)(=O)=O)cc1C` the “inhibition” value was -20.1%.
With `O=C(NCCc1ccc(Cl)cc1)/C(=C/c1cccnc1)NC(=O)c1ccccc1` the “inhibition” value was -18.4%.
For `Cc1ccc(S(=O)(=O)N2CCC(C(N)=O)CC2)c(C)c1C`, the “inhibition” value was -12.4%.
With `Cc1nc([N+](=O)[O-])c(Br)n1CC(=O)c1ccccc1` the “inhibition” value was 37.9%.
In the case of `CC(=O)Nc1ccc(-n2nnnc2SCC(=O)Nc2cccc(NC(=O)c3ccco3)c2)cc1`, the “inhibition” value is reported as -44.5%.
For `COc1ccc(C(=O)Nc2cc(C)ccc2NC(=O)COc2ccccc2)cc1`, the “inhibition” value was -29.8%.
In the case of `C=CCn1c(SCC(=O)Nc2nnc(CC)s2)nnc1-c1cccnc1`, the “inhibition” value is reported as -26.2%.
For `Cc1ccc(C(=O)NCC(=O)NCC(=O)OCC(=O)c2ccc([N+](=O)[O-])cc2)cc1`, the “inhibition” value was -17.1%.

Source: PubChem BioAssay AID2401 (Southern Research Specialized Biocontainment Screening …, 2010)
